In PubChem BioAssay AID651899 (Broad Institute, 2012):
Entries with a potency or affinity are not part of this list. A number with no mark means an inactive call. How the calls were made is not given here.

Test: HEK293 cell viability loss – plate reader, cherry-pick, cytotoxicity control, dose response (AID 651899);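 further: cells exposed to compound for 48 hours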
Settings: series mostly up to 26 µM; activity change, negative = cytotoxicity: at the top concentration

Row | SMILES | activity change, negative = cytotoxicity
1 | Cn1c(=O)c2c(nc(OCc3cccnc3)n2Cc2ccccc2)n(C)c1=O | 0.309%
2 | O=C(C[C@H]1C[C@@H]2c3cc(NC(=O)c4cccnc4)ccc3O[C@@H]2[C@@H](CO)O1)NCC(F)(F)F | 5.96%
3 | Cc1c(NC(=O)c2cc3ccccc3o2)cccc1-n1cnnn1 | -12.2%
4 | COCCNC(=O)C[C@H]1CC[C@@H]2[C@@H](COc3ccc(NC(=O)Nc4cccc(F)c4)cc3C(=O)N2C)O1 | 3.73% [at 23.5 µM]
5 | Cc1ccc(Cc2c(C)nc3nc(SCC(=O)NCCN4CCOCC4)nn3c2C)cc1 | -21.5%
6 | N#C[C@H]1[C@@H](c2ccccc2)[C@@H](CO)N1C(=O)Nc1cccc(F)c1 | 20%
7 | O=C(CSc1nncs1)N1c2ccccc2Sc2ccccc21 | -12.5%
8 | Cc1cnc(C(=O)NC2CC(C)(C)Cc3c2cnn3-c2cccc(F)c2)cn1 (stereo unspecified) | -10.2%
9 | O=C(Nc1ccc2snnc2c1)N1CCOCC1 | 8.81%
10 | Cc1cccc(C2c3[nH]c4ccccc4c3CCN2C(=O)CN2CCOC2=O)n1 (stereo unspecified) | 12.6%
11 | CC(=O)N1CC[C@@H]2[C@@H](CO)N(C)c3ccc(-c4ccccc4)cc3[C@@H]21 | 29.7%
12 | C[C@@H]1CN([C@H](C)CO)C(=O)Cc2cc(NC(=O)Cn3cnnn3)ccc2O[C@H]1CN(C)Cc1ccc2c(c1)OCO2 | 0.316% [at 23.5 µM]
13 | COc1ccc(-c2ccc3c(c2)[C@H]2[C@H](CCN2C(=O)Cc2cccnc2)[C@H](CO)N3C)cc1 | -9.23%
14 | CC(C)(C)[S@](=O)N1Cc2cc(C(=O)NCc3ccccc3F)nc(-c3cccc(-c4cccnc4)c3)c2[C@@H]1CCO | -18.8% [at 23.5 µM]
15 | O=C(Nc1ccc(Cl)c(-c2nc3ccccc3[nH]2)c1)c1cccnc1 | 10.5%
16 | CC(=O)OCC(=O)[C@@]1(OC(C)=O)[C@@H](C)C[C@H]2[C@@H]3C[C@H](F)C4=CC(=O)C=C[C@]4(C)[C@@]3(F)[C@@H](O)C[C@@]21C | 11.6%
17 | COc1cc(-c2nc3ccccc3nc2-c2ccc(O)c(OC)c2)ccc1O | 24.3%
18 | CCOC(=O)c1ccc(N2C(=O)c3n[nH]c(C)c3C2c2ccc(OC)c(OC)c2)cc1 (stereo unspecified) | -12.5%

Row | SMILES | activity change, negative = cytotoxicity
19 | CC1CN(C(=O)Nc2ccc3snnc3c2)c2ccccc21 (stereo unspecified) | -12.4%
20 | Cc1cc(C(=O)CSc2nncs2)c(C)n1-c1ccc2c(c1)OCO2 | -23.3%
21 | C/C=C/c1ccc2c(c1)O[C@@H](CN(C)C(=O)Nc1ccccc1)[C@H](C)CN([C@H](C)CO)S2(=O)=O | -9.85%
22 | O=C(O)CCS(=O)(=O)c1nc(-c2cccs2)cc(C(F)(F)F)n1 | -3.98%
23 | Cc1cc(C)n2nc(C(=O)Nc3cccnc3)nc2n1 | -21.4%
24 | CCNC(=O)[C@H]1[C@H](CO)[C@H]2Cn3c(ccc(-c4ccccc4)c3=O)[C@H]2N1C(=O)Cc1cccnc1 | 18.2%
25 | C[C@@H]1CN([C@@H](C)CO)C(=O)Cc2cc(NC(=O)Cn3cnnn3)ccc2O[C@H]1CN(C)Cc1ccc2c(c1)OCO2 | 1.85%
26 | COc1cc(/C=C/C(=O)Nc2cccnc2)cc(OC)c1OC | -2.09%
27 | O=C(c1cccc(F)c1)N1CC[C@@H]2[C@@H](CO)Nc3ccc(-c4cccc(F)c4)cc3[C@@H]21 | 4.74%
28 | Cc1nc2nc(SCC(=O)NCc3ccco3)nn2c(C)c1Cc1ccccc1 | -21.3%
29 | COC(=O)c1c(C(=O)OC)c(-c2cccc(F)c2)n2c1CS(=O)C2 (stereo unspecified) | 25.7%
30 | O=C(c1ccc2c(c1)OCO2)N1CC[C@@H]2[C@H](CO)Nc3ccc(-c4ccc(F)cc4)cc3[C@@H]21 | 6.2%
31 | COc1ccc(Nc2c(-c3ccc(OC)cc3)nc3cnccn23)cc1 | 17.8%
32 | CCOc1ccc(C(=O)Nc2cc3c(cc2N2CCCC2)n(CC)c(=O)n3CC)cc1OCC | -27.8%
33 | COc1ccc(-c2nc3ccc(Cl)cn3c2Cc2ccccc2)cc1OC | -7.05%
34 | Cc1ccc(NC(=O)CSc2nc(=O)n(CCCN3CCOCC3)c3c2CCCC3)cc1F | 23.6%
35 | O=C(Nc1ncc2c(n1)CC(c1ccco1)CC2=O)c1ccco1 (stereo unspecified) | 20% [at 6 µM]
36 | O=C(N[C@H]1CC[C@@H](CCn2cc(-c3cccnc3)nn2)O[C@@H]1CO)c1ccccc1F | -2.93%
